Sampled rows, rich in hits. Any-hit rate of the full collection: about 3.1%.
KKLEB tox: CF airway cell cytotoxicity counter-screen | KKLEB CF airway cells viability, ATPlite luminescence, overnight; hits give low values; cells stimulated with P. aeruginosa culture filtrate | activity change (cytotoxicity), % at 5 µM | 360,000 compounds, 0.36% hits | AID 602141;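 active = corrected activity change at or below -50% at 5 µM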
CF NFkB block: inhibitors of cystic fibrosis induced NF-kB. KKLEB NF-kB-GFP reporter, PAF-induced, GFP fluorescence overnight. inhibition, % at 5 µM. 360,000 compounds, 0.86% hits;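 active = at least 50% inhibition at 5 µM, scaled per plate between neutral and stimulator controls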;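 note: PAF is a Pseudomonas aeruginosa culture filtrate used as stimulus; plate controls were PAF-stimulated DMSO wells for no effect and unstimulated DMSO wells for full effect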
PPC-1+TRAIL kill: PPC-1 cancer cell killing with TRAIL present; PPC-1 cells + TRAIL, ATPLite viability luminescence; cell killing (% activity), % at 4 µM or 5 µM; 220,000 compounds, 0.41% hits;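 active = cell killing above 50% in the first pass at 4 µM, then a duplicate retest at 5 µM averaging 50% or more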;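 note: plate controls were cells with TRAIL plus DMSO for no effect and medium-only wells lacking cells for full effect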
Peg3 promoter: reduces Peg3 promoter-driven luciferase expression in HeLa; HeLa PEG-Prom luciferase reporter, luminescence, overnight; inhibition, % at 20 µM; 360,000 compounds, 1.7% hits; AID 588405;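 active = inhibition of at least 50% at 20 µM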
HIF-2a block: blocks HIF-2a reporter activity. 786-0 RCC cells HIF-2a reporter, luciferase luminescence, overnight. inhibition, % at 18.8 µM. 360,000 compounds, 0.72% hits;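 active = inhibition of the luminescence signal of 40% or more relative to plate controls, in a single-dose primary screen at 18.75 µM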
TRAIL sens C8: sensitizes caspase-8 expressing cells to TRAIL; 360,000 compounds, 1% hits; inhibition (viability loss, TRAIL sensitization), % at 10 µM; AID 624354; NB7+C8 cells + TRAIL, ATPlite viability luminescence;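 active = compounds causing at least 50% loss of cell viability in the single-dose screen, relative to plate controls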
Numbers without * were called inactive; / = not tested or not shown.

SMILES | KKLEB tox | CF NFkB block | PPC-1+TRAIL kill | Peg3 promoter | HIF-2a block | TRAIL sens C8
CCCc1ccc(-c2cc(C(=O)Nc3ccc([N+](=O)[O-])cn3)c3ccccc3n2)cc1 | -14 | -13 | 18 | -124 | -171 | 51*
NC(=O)c1cccc(-c2cnc(N)c(C(=O)c3cccnc3)n2)c1 | 6 | 52* | / | 62* | 38 | 22
COc1cc(/C=N/NC(=Nc2ccc(C)cc2)c2nc3ccccc3s2)ccc1O | -12 | -16 | -2 | 72* | 73* | 52*
COc1cc(OC)nc(Nc2nc(C(N)Cc3ccc(Cl)cc3)cs2)n1 (stereo not drawn) | -11 | 12 | / | 99* | 7 | 33
COCCn1c(SCC(=O)Nc2sccc2C(N)=O)nc2cc(Cl)ccc2c1=O | 2 | -8 | 12 | 52* | 14 | 23
CCCCCCCCCCC[N+](C)(C)CC/C=C1/c2ccccc2Sc2ccc(Cl)cc21 | -29 | 32 | / | 108* | -24 | 20
Cc1nc(NC(=O)c2ccccc2)sc1-c1csc(Nc2ccc(C(=O)O)cc2)n1 | -4 | 66* | 4 | -53 | -136 | 18
CNS(=O)(=O)c1cccc(C(=O)OCC(=O)c2cc(C)n(CC3CCCO3)c2C)c1 (stereo not drawn) | -31 | 21 | / | -126 | -140 | 62*
O=C(CCS(=O)(=O)c1ccc(Br)cc1)Nc1ccccn1 | 8 | 1 | 66* | -6 | 9 | -1
Cc1cccc(C(=O)N[C@H](C(=O)Nc2ncc(C)s2)C(C)C)c1 | -34 | 42 | 24 | 60* | -3 | 5
CCCS(=O)(=O)NC(=O)C1(C)CCCN(C(=O)c2cc(OC)ccc2Br)C1 (stereo not drawn) | 6 | 6 | / | -2 | 11 | -10
COc1ccc(-c2sc3ccccc3c2-c2ccc(OCCN(C)C)cc2)cc1 | -47 | 44 | / | 101* | 22 | 79*
C[C@@H]1CN([C@H](C)CO)C(=O)CCCn2cc(nn2)CO[C@H]1CN(C)C(=O)Nc1cccc(Oc2ccccn2)c1 | 7 | -15 | / | 4 | -3 | 10
COc1ccccc1NC(=O)c1ccc(CSc2ccccc2)o1 | 1 | 9 | / | -110 | -146 | 14
N/C(=N\OC(=O)c1cccc(F)c1)c1ccccc1 | 4 | -4 | 20 | -198 | -172 | 74*
N#C/C(=C\c1ccc([N+](=O)[O-])o1)C(=O)Nc1ccc(F)cc1 | 4 | 4 | 25 | 53* | -33 | 25
O=C(O)CCCN1C(=O)/C(=C\C(Cl)=C\c2ccccc2)SC1=S | -13 | -27 | / | 108* | 94* | 22
CCOc1cc(/C=N\NC(N)=O)cc(Br)c1OC(C)C | -2 | 10 | 24 | 56* | 8 | 12
CCC(C)c1ccc(NC(=O)Nc2cccnc2)cc1 (stereo not drawn) | -16 | -37 | / | -304 | -272 | 49*
COCCN1C[C@@H](CO)O[C@@H](n2cnc3c(NCc4ccncc4)ncnc32)C1 | 1 | 2 | / | 12 | 9 | -8
O=C(c1ccc(Cl)cc1)c1ccc(CN2C(=O)c3ccccc3C2=O)o1 | 0 | 6 | 3 | 2 | 8 | 6
COc1ccc(C2=Nc3ccccc3N(C(=O)c3ccc(C(F)(F)F)cc3)C2C(=O)Nc2ccc3c(c2)OCCO3)cc1 (stereo not drawn) | / | / | / | / | -159 | 1
COc1ccc(N2CCc3c(C)nc4c(OC)cc(OC)cc4c32)cc1 | 2 | -154 | 29 | 74* | 28 | 19
COc1ccc(/C=N/Nc2cc(N(C)C)nc(N(C)C)n2)cc1 | -8 | 6 | 2 | -2 | -34 | 28
COC(=O)[C@@]1(Cc2ccc(OC)cc2)[C@H]2c3cc(C(=O)N4CCCC4)n(Cc4ccc(C)c(F)c4F)c3C[C@H]2CN1C(=O)c1ccccc1 | / | / | / | / | -22 | -3
SMILES | KKLEB tox | CF NFkB block | PPC-1+TRAIL kill | Peg3 promoter | HIF-2a block | TRAIL sens C8
O=[N+]([O-])/C=C/c1c(OCc2ccccc2)ccc2ccccc12 | -54* | 61* | -17 | 101* | 95* | 60*
C[C@@H]1CN([C@H](C)CO)C(=O)c2cc(NS(=O)(=O)c3ccc(F)cc3)ccc2O[C@@H]1CN(C)Cc1ccc(Cl)c(Cl)c1 | 13 | -4 | / | 52* | -15 | 2
O=C(CN1C(=O)/C(=C2\SC(=S)N(C3CCS(=O)(=O)C3)C2=O)c2ccccc21)Nc1ccccc1 (stereo not drawn) | -6 | 53* | 19 | -1 | 5 | -11
Cc1ccccc1-c1cnc2c(c1)C(=O)N([C@@H](C)CO)C[C@@H](C)[C@H](CN(C)Cc1ccccc1F)O2 | -4 | -14 | / | -12 | -2 | 19
OC(COCC(F)(F)C(F)(F)C(F)(F)C(F)F)Cn1c2ccc(Cl)cc2c2cc(Cl)ccc21 (stereo not drawn) | -17 | 46 | 15 | 63* | -7 | 5
CCCCOc1ccc(C)cc1CN(CCO)CCO | -15 | 3 | -9 | 1 | 14 | 4
Cc1cccc2cc(-c3nc4ccc(C(=O)O)cc4[nH]3)c(=O)oc12 | -3 | -4 | / | 22 | -24 | 54*
O=C(C=Cc1ccccn1)c1ccccc1O | -5 | 25 | / | 98* | -9 | 19
COc1ccc2oc(C(=O)N3CCc4ccccc43)c(C)c2c1 | -55* | -26 | / | -146 | -72 | 82*
COCCNc1nnnc2c1sc1nc(N3CCOCC3)c3c(c12)CC(C)(C)OC3 | 16 | -5 | -6 | 22 | 15 | -11
CCCN(CC(=O)Nc1ccc(F)c(F)c1F)C(=O)CN1C(=O)NC2(CCCCC2)C1=O | 4 | 10 | / | -9 | 16 | 0
N#Cc1c(-n2cccc2/C=N/O)sc2c1CCCC2 | 13 | -11 | 11 | 3 | 13 | 13
COCCNCc1ccccc1[N+](=O)[O-] | -6 | -38 | / | -1 | 6 | -6
C=CS(=O)(=O)N(Cc1ccccc1)[C@H](CO)CC(C)C | -1 | -14 | / | 5 | 16 | -9
O=C(COc1ccc(Br)cc1Cl)NC(=S)Nc1ccccn1 | -10 | 14 | / | -222 | -182 | 22
Cn1cc([N+](=O)[O-])c(C(=O)Nc2ccc(C(=O)N3CCCCC3)cc2)n1 | -3 | 47 | -1 | 30 | -38 | 14
COc1ccc(/C=C2\SC(=O)N(CCC(=O)N3CCCCC3CCO)C2=O)cc1 (stereo not drawn) | 8 | -16 | / | -28 | -15 | 14
CCN(CC)c1ccc(C(NC(=O)C(C)C)c2ccc3cccnc3c2O)cc1 (stereo not drawn) | -3 | -9 | / | 48 | 5 | 5
Cc1cc(/C=C2\C(=N)N3C(SCc4ccccc4)=NSC3=NC2=O)c(C)n1Cc1ccccc1 | -53* | 30 | 27 | 10 | -16 | 6
CC(=O)CC1c2ccccc2C=C(c2ccsc2)N1c1ccc(-c2cccs2)cc1 (stereo not drawn) | / | / | / | / | -76 | 17
Cc1nn(-c2ccccc2)c(C)c1/C=N/NC(=O)c1cc(C(C)(C)C)[nH]n1 | 7 | 13 | 24 | 8 | 9 | 52*
CCN(CC(=O)N1CCc2ccccc2C1)S(=O)(=O)c1ccc2ccccc2c1 | 0 | -10 | 23 | 15 | 22 | 55*
Cc1ccccc1C(=O)Nc1ccc2c(c1)OCCO2 | 0 | 12 | / | -56 | -48 | 62*
CC(=O)Nc1cc(-c2ccc(N3CCN(C)CC3)cc2)cn2c(-c3ccc(F)c(Cl)c3)cnc12 | -15 | 3 | / | 75* | -10 | 46
CC(=O)c1sc(N/N=C\c2c(O)ccc3ccccc23)nc1C | 1 | -22 | / | -172 | -266 | 44
